A short description of the assay: NCI Yeast Anticancer Drug Screen. Data for the rad50EPP+ strain (AID 151).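 Further: 0% = growth of vehicle-treated control cultures.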 The following applies: S. cerevisiae rad50 mutant strain, stronger effect = higher value. As for the experimental part: Growth inhibition of yeast strains with defined genetic alterations is measured as a screen for potential anti-cancer activity. Selected strains with alterations in DNA damage repair or cell cycle control were exposed to compounds and growth inhibition was measured relative to vehicle treated controls. The strain used in this assay is rad50EPP+

This is part of a sample that, as a whole, favours compounds with a hit. Of some 79,000 tested, about 15% had one in any assay. Values without a mark were called inactive. Activity calls are given as the source filed them. No stated cut-off is given here; in the data, active means growth inhibition above about 70%; inactive means the rest.

For the compound `Cc1cccc2c1N=C(C(F)(F)F)CC2=O`, the growth inhibition runs as follows: (at 1.2 µM) 2%; (at 3.7 µM) 3%; (at 11.0 µM) 10%; (at 33.0 µM) 33%; (at 100.0 µM) 48%.
Turning to `CCCCCCCCCCCCCCCCNC(=O)/C(=C\c1ccc(Cl)c(Cl)c1)NC(=O)c1ccccc1`, the growth inhibition is 2% (at 1.2 µM); 6% (at 3.7 µM); 6% (at 11.0 µM); 34% (at 33.0 µM); 74% (active) (at 100.0 µM).
`O=C1C=CC(=O)N1c1ccc(I)cc1`: the growth inhibition was 59% (at 1.2 µM); 70% (active) (at 3.7 µM); 99% (active) (at 11.0 µM); 100% (active) (at 33.0 µM); 99% (active) (at 100.0 µM).
`NP1(Oc2ccc(F)cc2)=NP(N)(Oc2ccc(F)cc2)=NP(Oc2ccc(F)cc2)(Oc2ccc(F)cc2)=N1` (stereo not given): the growth inhibition is -6% (at 1.2 µM); -2% (at 3.7 µM); 2% (at 11.0 µM); 4% (at 33.0 µM); 1% (at 100.0 µM).
The matching figures for `CC(=O)c1cc2c(Cl)cc(Cl)cc2oc1=O`: -15%, -16%, -2%, -10% and 15%.
The matching figures for `Cc1cc(O)c2c(c1O)C(=O)C13C(=C2O)C(=O)C2C(O)C1C1C(O)C3C(=O)C3=C(O)c4c(O)cc(C)c(O)c4C(=O)C321` (stereo not given): 4%, 3%, -4%, 1% and -38%.
The matching figures for `CCN(CC)CC(O)C1CCC(c2ccccc2)CC1` (stereo not given): 4%, 6%, 15%, 23% and 68%.
Regarding `Cc1ccc(S(=O)(=O)N(C)c2ccc(Cl)cc2C2=NCCc3ccccc32)cc1`, the growth inhibition by setting is: (at 1.2 µM) -8%; (at 3.7 µM) -9%; (at 11.0 µM) -14%; (at 33.0 µM) -9%; (at 100.0 µM) -8%.

Source of the values: PubChem BioAssay (NCI).
